“And” between values parts separate entries of the source, which are not always exact repeats. Identical values can stand only once. Screen size: about 16,000 compounds; about 5,800 (36%) were called active. Roughly 23% stayed inconclusive and do not appear here. Calls come from the whole dose curve; as a rule, active = well fitted curve in the direction sought with a large enough effect; inconclusive = small, poorly fitted or top-dose-only effect, or effect the other way; inactive = no such curve, though single readings can be large or run the other way. The list shows a part of the results. A structure can be active in one record and inactive in another.
What follows are molecules tested against Cytochrome P450 2C19 (Homo sapiens) (UniProt P33261) (assay: Cytochrome panel assay with activity outcomes). Conditions: recombinant CYP, pro-luciferin dealkylation, luminescence, p450-cyp2c19; series mostly up to 57.1 µM.
Chain of Cytochrome P450 2C19 (Homo sapiens) (P33261 whole entry, looked up): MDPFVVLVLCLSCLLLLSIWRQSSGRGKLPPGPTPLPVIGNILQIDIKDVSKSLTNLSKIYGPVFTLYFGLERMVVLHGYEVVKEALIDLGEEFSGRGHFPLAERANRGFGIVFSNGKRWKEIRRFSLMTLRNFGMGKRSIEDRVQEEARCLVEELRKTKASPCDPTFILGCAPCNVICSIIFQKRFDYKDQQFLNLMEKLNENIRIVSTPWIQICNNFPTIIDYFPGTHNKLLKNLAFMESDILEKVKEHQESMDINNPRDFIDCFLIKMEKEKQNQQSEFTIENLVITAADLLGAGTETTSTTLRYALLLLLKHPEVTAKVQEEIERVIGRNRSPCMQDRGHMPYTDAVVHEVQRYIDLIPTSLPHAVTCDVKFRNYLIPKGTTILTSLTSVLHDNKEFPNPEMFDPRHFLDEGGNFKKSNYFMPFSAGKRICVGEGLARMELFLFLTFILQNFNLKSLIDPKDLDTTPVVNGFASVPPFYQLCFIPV
With `CCCN(CCC)C1Cc2cc(OC)c(OC)cc2C1` the AC50 was “inactive”.
For `C[C@H]1CC[C@]2(OC1)O[C@@H]1C[C@@H]3[C@@H]4CC[C@H]5C[C@@H](O)CC[C@]5(C)[C@@H]4CC(=O)[C@@]3(C)[C@H]1[C@@H]2C`, the activity, negative = inhibition was -0.0546% [at 25.6 µM] (inactive).
With `Cc1c2cc[n+](CCN3CCCCC3)cc2c(C)c2c1[nH]c1ccc(O)cc12` the activity, negative = inhibition was 17.2% [at 11.4 µM] (inactive).
With `COc1cc2c(cc1OC)[C@H](C)NCC2` the AC50 was “inactive”.
`NCCc1c[nH]c2ccc(O)cc12` was tested, and the AC50 was “inactive”.
`CCCN1CCc2cc(O)cc3c2[C@H]1Cc1ccc(O)c(O)c1-3` was tested, and the AC50 was “inactive”.
With `Oc1ccc(CCNCc2cc3c(cc2Br)OCO3)cc1` the AC50 was 5.01 µM (active).
`N[C@H](Cc1c[nH]c2ccccc12)P(=O)(O)O` was tested, and the activity, negative = inhibition was 13.8% [at 11.4 µM] (inactive).
In the case of `C=C(C)[C@H]1CC[C@]2(C(=O)O)CC[C@]3(C)[C@@H](CC[C@H]4[C@@]5(C)CC[C@@H](O)C(C)(C)[C@@H]5CC[C@@]43C)[C@H]12`, the AC50 is reported as “inactive”.
With `O=C(C[C@H](c1ccccc1)c1c(O)c2ccccc2oc1=O)c1ccccc1` the activity, negative = inhibition was -17.3% [at 11.4 µM] (inactive).
`NCC1(CC(=O)O)CCCCC1` was tested, and the AC50 was “inactive”.
In the case of `C[C@@]12CC[C@H](O)C[C@@H]1CC[C@H]1[C@H]2CC[C@@]2(C)[C@@H](C3=CC(=O)OC3)CC[C@]12O`, the activity, negative = inhibition is reported as 29% [at 25.6 µM] (inactive).
With `CN(C)CCCNc1c2c(nc3ccc(Cl)cc13)CCCC2` the activity, negative = inhibition was 23.5% [at 11.4 µM] (inactive).
`O=C(Oc1ccccc1)N1CCC2(CCCN(Cc3ccccc3)C2)CC1` was tested, and the AC50 was “inactive”.
`CC[N+](CC)(CCNC(=O)C(=O)NCC[N+](CC)(CC)Cc1ccccc1Cl)Cc1ccccc1Cl` was tested, and the AC50 was “inactive”.
With `C[C@@H](Cc1ccc(OCC(=O)O)cc1)NC[C@H](O)c1cccc(Cl)c1` the AC50 was “inactive and 5.01 µM (active)”.
With `COc1ccccc1CC1C(=O)C2CCN1CC2` (configuration not stated) the AC50 was “inactive”.
With `CC[N+](C)(C)c1cccc(O)c1` the AC50 was “inactive”.
For `Cc1ccc2c(c1)N(CCC(=O)N1CCC3(CC1)OCCO3)C(=O)C(C)O2` (configuration not stated), the AC50 was 0.708 µM (active).
In the case of `CN1CCN(c2ncc3ncc(=O)n(C)c3n2)CC1`, the AC50 is reported as “inactive”.
For `CCCCc1ccc(-c2nc(NC(=O)C3C4CCC(O4)C3C(=O)O)sc2C)cc1` (configuration not stated), the AC50 was 3.98 µM (active).
In the case of `CN(CCc1ccc(Cl)c(Cl)c1)[C@H]1CCCC[C@H]1N1CCCC1`, the AC50 is reported as 15.8 µM (active).
`CN1[C@@H](C[C@@H](O)c2ccccc2)CCC[C@@H]1C[C@H](O)c1ccccc1` was tested, and the AC50 was “inactive”.
With `CCNC[C@H](O)c1cccc(O)c1` the AC50 was “inactive”.
`c1csc(CN2CC3(CCNCC3)C2)n1` was tested, and the AC50 was “inactive”.
For `NCCc1c[nH]c2ccc(C(N)=O)cc12`, the AC50 was “inactive”.
`C[C@]12CC[C@H](O)CC1=CC[C@@H]1[C@H]2CC[C@]2(C)C(=O)CC[C@H]12` was tested, and the AC50 was “inactive”.
For `CNC(=O)Oc1ccc2c(c1)[C@@]1(C)CCN(C)[C@@H]1N2C`, the AC50 was “inactive”.
With `CC(C)(c1ccc(OC[C@@H]2CO2)cc1)c1ccc(OC[C@H]2CO2)cc1` the AC50 was “inactive”.
With `COC(=O)N1CCC2(CCCN(C)C2)CC1` the AC50 was “inactive”.
`C[N+]1([O-])[C@@H]2CC(OC(=O)[C@@H](CO)c3ccccc3)C[C@@H]1[C@H]1O[C@H]12` (some centres not stated) was tested, and the AC50 was “inactive”.
With `Cc1cc(C)nc(NC2=NCCS2)n1` the AC50 was “inactive”.
With `C[C@@H](O)CN(CCN(C[C@@H](C)O)C[C@@H](C)O)C[C@@H](C)O.O=[N+]([O-])O.[Cu]` the AC50 was 0.398 µM (active).
In the case of `CCN1CCN(Cc2cc(OC)c(OC)cc2[N+](=O)[O-])CC1`, the AC50 is reported as “inactive”.
For `CC(C)Oc1cccnc1N(C)C1CCN(Cc2ccccc2)CC1`, the AC50 was “inactive”.
In the case of `C#CCN[C@@H](C)Cc1ccccc1`, the AC50 is reported as “inactive”.
In the case of `CC(C)N(CC[C@@](C(N)=O)(c1ccccc1)c1ccccn1)C(C)C`, the AC50 is reported as “inactive”.
In the case of `CN(C)CC/C=C1\c2ccccc2Sc2ccc(Cl)cc21`, the activity, negative = inhibition is reported as -17.3% [at 11.4 µM] (inactive).
With `C=CCN1CC[C@@]23c4c5ccc(O)c4O[C@H]2/C(=N\N=C2/CC[C@@]4(O)[C@H]6Cc7ccc(O)c8c7[C@@]4(CCN6CC=C)[C@@H]2O8)CC[C@]3(O)[C@@H]1C5` the AC50 was “inactive”.
For `CNC(C)(C)Cc1ccccc1`, the AC50 was “inactive”.
`COc1cc([C@H]2c3cc4c(cc3[C@@H](O)[C@@H]3COC(=O)[C@H]23)OCO4)cc(OC)c1OC` was tested, and the AC50 was 10 µM (active).
`C=C1[C@@H]2C[C@@]3([C@H]1O)[C@H]1C[C@@H]4[C@@]5(C)CC[C@H](O)[C@]4([C@H]1N(CC)C5)[C@H]3C[C@H]2O` was tested, and the AC50 was “inactive”.
With `C/C(O)=C(/C#N)C(=O)Nc1cc(Br)ccc1Br` the AC50 was “inactive”.
`COc1cc2c3cc1Oc1c(O)c(OC)cc4c1[C@@H](Cc1ccc(cc1)Oc1cc(ccc1O)C[C@H]3N(C)CC2)N(C)CC4` was tested, and the activity, negative = inhibition was -11% [at 11.4 µM] (inactive).
With `Cc1ccc(N2C(=O)/C(=C/c3ccc(CN(CCC#N)S(C)(=O)=O)o3)C(=O)NC2=S)cc1C` the AC50 was 10 µM (active).
In the case of `CN1C(=O)C(=Cc2ccc(N3CCCCCC3)o2)C(=O)N(C)C1=S`, the AC50 is reported as 2.24 µM (active).
For `CN(C)CCN(C)CCc1ccc(Cl)c(Cl)c1`, the AC50 was 10 µM (active).
In the case of `CCCCCCCCCCCCCC(=O)O[C@H]1[C@@H](C)[C@@]2(O)[C@@H](C=C(CO)C[C@]3(O)C(=O)C(C)=C[C@@H]23)C2C(C)(C)[C@]21OC(C)=O` (some centres not stated), the AC50 is reported as “inactive”.
`Cc1c([C@@H](C)[C@H]2NC[C@H](C)C[C@@H]2O)ccc2c1C[C@@H]1[C@H]2CC=C2C[C@@H](O)CC[C@@]21C` was tested, and the activity, negative = inhibition was 26.3% [at 11.4 µM] (inactive).
In the case of `COC(=O)N1CCN(C(=O)Cc2ccc(Cl)c(Cl)c2)[C@H](CN2CCCC2)C1`, the AC50 is reported as “inactive and 25.1 µM (active)”.
For `CN(C)C(=O)Oc1ccc[n+](C)c1`, the AC50 was “inactive”.
In the case of `COc1ccc2c(c1)CCC1C2CC[C@]2(C)[C@H](NCCCCCCN3C(=O)C=CC3=O)CC[C@@H]12` (some centres not stated), the AC50 is reported as “inactive”.
For `O=C(Oc1ccccc1)N1CCC2(CCCN(Cc3nccs3)C2)CC1`, the AC50 was “inactive”.
For `C[C@@H]1[C@@H](C)N1C[C@H](O)Cn1ccnc1[N+](=O)[O-]` (some centres not stated), the activity, negative = inhibition was 3.22% [at 11.4 µM] (inactive).
For `NNC(=O)c1ccc(O)cc1`, the AC50 was “inactive”.
In the case of `O=C(O)C[C@H]1NCc2cc3ccccc3nc21`, the activity, negative = inhibition is reported as 22.2% [at 11.4 µM] (inactive).
For `NCCc1ccc(S(=O)(=O)F)cc1`, the AC50 was “inactive”.
In the case of `C=C(C)[C@H]1CC[C@]2(CO)CC[C@]3(C)[C@@H](CC[C@H]4[C@@]5(C)CC[C@@H](O)C(C)(C)[C@@H]5CC[C@@]43C)[C@H]12`, the activity, negative = inhibition is reported as 33.7% [at 25.6 µM] (inactive).
For `COc1ccc(OC)c([C@H](O)[C@H](C)N)c1`, the AC50 was “inactive”.
In the case of `CN(C)C(=O)Oc1cccc([N+](C)(C)C)c1`, the AC50 is reported as “inactive”.
`CC[C@@H]1[C@@H]2C[C@H]3[C@H]4N(C)c5ccccc5[C@@]45C[C@@H]([C@@H]2[C@@H]5O)N3[C@H]1O` was tested, and the activity, negative = inhibition was 7.83% [at 25.6 µM] (inactive).
`C[C@H]1C(=O)O[C@@H]2CCN3CC=C(COC(=O)[C@@](C)(O)[C@@]1(C)O)[C@H]23` was tested, and the AC50 was “inactive”.
For `CCCCc1nc2ccccc2c(=O)n1-c1ccccc1[N+](=O)[O-]`, the AC50 was 14.1 µM (active).
In the case of `O=C(c1ccco1)N1CCC[C@@]2(CCN(Cc3ccncc3)C2)C1`, the AC50 is reported as 2.51 µM (active).
`O=C(Nc1ccc(Cl)cc1C(=O)c1ccccc1Cl)c1ccco1` was tested, and the AC50 was 2.82 µM (active).
`CCCN1CCC[C@H](c2cccc(C#N)c2)C1` was tested, and the AC50 was “inactive”.
`Cc1nc(-c2ccc(-c3ccc(C(=O)N4CCc5cc6c(cc54)C4(CCN(C)CC4)CO6)cc3)c(C)c2)no1` was tested, and the AC50 was “inactive and 3.98 µM (active)”.
`COC(=O)N1CCC2(CCN(CC(C)C)CC2)CC1` was tested, and the AC50 was “inactive”.
With `Cc1cccc([C@H](C)c2cnc[nH]2)c1C` the AC50 was 5.01 µM (active).
With `COc1cc(CN2CCN(C(=O)COc3ccccc3)CC2)cc(OC)c1OC` the AC50 was “inactive”.
With `CN1[C@H]2CC(=O)C[C@@H]1[C@@H](O)C2` the AC50 was “inactive”.
For `C/C(=N\OC(=O)NC(C)C)c1sc(-c2ccccc2)nc1C`, the AC50 was 10 µM (active).
In the case of `COCOc1ccc(Br)cc1C(=O)/C=C\c1ccc2c(c1)OCO2`, the AC50 is reported as 0.0631 µM (active).
In the case of `C[C@H]1CCCC=CC2C[C@H](O)C[C@@H]2[C@H](O)/C=C\C(=O)O1` (some centres not stated), the AC50 is reported as “inactive”.
`COC[C@H]1OC(=O)c2coc3c2[C@@]1(C)C1=C(C3=O)[C@H]2CCC(=O)[C@@]2(C)C[C@H]1OC(C)=O` was tested, and the AC50 was “inactive”.
In the case of `c1cc(CN2CC3(CCNCC3)C2)ccn1`, the AC50 is reported as “inactive”.
In the case of `C=C(CC1(CNP(=O)(c2ccccc2)c2ccccc2)CC1)c1ccccc1`, the AC50 is reported as “inactive”.
With `Cn1c(O)c(C(c2ccccn2)c2c(O)n(C)c(=S)n(C)c2=O)c(=O)n(C)c1=S` the AC50 was “inactive”.
For `COC(=O)C[C@](O)(CCCC(C)(C)O)C(=O)O[C@@H]1C(OC)=C[C@]23CCCN2CCc2cc4c(cc2[C@H]13)OCO4`, the AC50 was “inactive”.
With `O=S(=O)(c1ccccc1)N1CCCCC1c1cccnc1` (configuration not stated) the AC50 was 10 µM (active).
For `C/C=C1\C[C@H](C)[C@@](O)(CO)C(=O)OCC2=CCN3CC[C@@H](OC1=O)[C@@H]23`, the AC50 was “inactive”.
`C[N+]1(C)[C@@H]2CC(OC(=O)[C@@H](CO)c3ccccc3)C[C@@H]1[C@H]1O[C@H]12` (some centres not stated) was tested, and the activity, negative = inhibition was 26.7% [at 11.4 µM] (inactive).
In the case of `COC(=O)C1(C)C=C2C(=C(C)C(=O)C2C)CN1` (configuration not stated), the AC50 is reported as “inactive”.
For `C[C@H]1CN(C2CCC(C#N)(c3ccc(F)cc3)CC2)CC[C@@]1(C(=O)O)c1ccccc1` (some centres not stated), the AC50 was “inactive”.
In the case of `CN1C(=O)C(=Cc2ccccc2Oc2ccc(Cl)c(F)c2)C(=O)N(C)C1=O`, the AC50 is reported as 3.55 µM (active).
For `OCc1cnc[nH]1`, the AC50 was “inactive”.
For `O=C(Nc1ccccc1)N1CCCC2(CCN(C(=O)Oc3ccccc3)CC2)C1`, the AC50 was “inactive”.
`COc1cc(C[C@H](C)N)c(OC)cc1I` was tested, and the AC50 was “inactive”.
In the case of `FC(F)(F)c1nc2ccc(SSc3ccc4nc(C(F)(F)F)[nH]c4c3)cc2[nH]1`, the AC50 is reported as 5.01 µM (active).
In the case of `CCN(CC)C1=NC(=[N+](CC)CC)c2ccccc21`, the AC50 is reported as “inactive”.
In the case of `O=C(Nc1ccc(Cl)cc1C(=O)c1ccccc1)c1ccco1`, the AC50 is reported as 4.47 µM (active).
`c1ccc2c(c1)[I+]c1ccccc1-2` was tested, and the AC50 was 501 nM (active) and 63.1 nM (active).

— PubChem BioAssay AID1851 (National Center for Advancing Translational Sciences (NCATS), 2009)
% is set by controls: 0 for no effect and ±100 for the full control effect.
